We go through 40 sequences from the supplement of paper PMC6555819.

The subject of the assay is VDR:RXRa (NR concentration 270 nM, RXRa partner concentration 90 nM). The assay can be described thus: PBM binding z-score (relative to random genomic background probes); higher = stronger binding; sequences stand for … in GC…GCGATTGACAGCGTAGAATGAAGG
The method, then: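 Protein-binding microarray (Agilent 4x180K custom design, double-stranded 60-nt probes: 5' GC cap, 34-nt variable region, 24-nt constant primer region; full probe sequence given). Purified or IVT nuclear receptor:RXRα heterodimers (3:1 NR:RXRα, mostly 270:90 nM) or homodimers were incubated for 1 h in PBS with 2% milk and no ligand, then detected with Alexa488 antibodies. Fluorescence from o1-orientation probes (~5 replicates averaged) was converted to z-scores against 500 random hg19 background probes. Variable regions are seed direct-repeat (DR0–DR5) sites, all their single-nucleotide variants and half-site ablations.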
For CCTAGCAGGCCATGGTCACTCAAGCATTTCGCTT, the PBM binding z-score was -0.485. The value for CTACCAAGGTGAACAAGGTAGTTGATTACTATTC was 1.45; that for TAGCCTAGGTCATCCAGGGGCCAGTATAGAAAGC was 3.1; that for GCGACTGGGGCAAAGCGGGTTACCATAAGGTTGG was 0.145.

For ATCTCTAGGTAAGACTCAGTTCAGTGATGAACGC, the PBM binding z-score worked out at 0.927. In the case of GATGCTAGGTCAACTGATGGTCAGCTAAAGCTCG, the PBM binding z-score was 1.69. Then ACTCGGAGGACAAAGGTCAGAGCGACGCCAGTGA, with 3.47. In the case of TCTTCTAGATCAAAGGTTAAGAAAGCCGAAGCCT, the PBM binding z-score was found to be 1.58. Sequence CCTACTGGGCCATCAGGTCTTTGATATCAACGTT gave a PBM binding z-score of -0.244. GGAACGAGGGCATTGGAGTTGATAGCATGGCGAT showed a PBM binding z-score of 2.6.

On to TCTATGAGTTGATTAGGGCAACCGAAACAGCGGA, for which the PBM binding z-score was 0.54.

Sequence AGTCAAAGATCAGGACGAGGTAACGTAAAGCACG yielded a PBM binding z-score of -0.216.

Sequence TCTGGTAGATCAATAGAGGTTAAGAAAGTGCGCT had a PBM binding z-score of 1.87. Then AGAAGGAGGGCAATGAGTTGATAGCACGGGTGGC, with 4.93; and CCTATTAGTTGACCATACGGGCAACCGAAGCTCG, with 0.598; and CGAACTAGGCCATCCAGGACAGTGAATACATTGA, with 0.0871. Then TCATATAGGTAAAAGCTGAAAGTCGGTGTGGTAA, with 0.748; and CCTCGGAGGACAACAGGAGTTCAGAGCTGCCAGA, with 1.14. The value for TCGAGTAGGGTAGTCGGGGCATTCAGCCAACATA was 0.167; that for AGCATGAGGTTATTAAGATCAGGGAATTGCGGTC was 2.36; that for CATACAGGGTCAGGTAGGCCAGAGTAGGGACGGC was 3.35.

Consider CCGACTGGTGCATAAGGTTACCATAAGCCAGCCC, for which the PBM binding z-score came out at 0.347. The value for TCTCTTAGTTGAAGGGCAACCGACGAGTCCGTTT was 0.951; that for ACTTACGGGTCAACGCGGTTATAGCACGCGTATA was 6.31. Then GTACCAAGGTGAATAGCTCGTTGATGAGTAGGCG, with -0.223; and CCGAGTAGGTTATGGGGCCTTCAGGCAACGGTGA, with -0.408. Then TCTAGTTGGCCACGGAGGTCACACACGACGGGTA, with 3.97; and TAGCCTAGCTCATGCGGGCCAGTATAGTGTCGGC, with -1.1; and CCTTACGGGTCACTGACAGGTGATAGCATTTGGA, with 4.2.

Consider TCTGCTAGGTCAGTTGGTCTGCTAACGAGCTGCC, for which the PBM binding z-score was found to be 0.0911. For the sequence ACTATTAGTTGACTTAGGGCAACCGCTACGACGC, the PBM binding z-score was determined as 0.319. Then TCATGTAGATCAAGCAGGTTAAGAAAGCCTGAGT, with 0.938.

In turn, CCTAGCAGGCCAATCTGGGTCACTCGAGGCTTGA came in with a PBM binding z-score of 0.491.

CCTCGGAGGACAACAGGAGCTCAGAGCTGCCAGA registered a PBM binding z-score of -0.533. Sequence TAGCCTAGGTCAGATCGGGCCAGCATACGCTATA yielded a PBM binding z-score of 0.584. The value for TCTTGTAGATCAACAGGAGTTTAAGAAAGATCGA was 0.517. Then CTCGAAAGGTCGGTTGAGGTGAGGATACGGATAA, with 2.29; and CCTACTGGGCCATGCAGAGGTCATTGATCATATG, with 3.86.

TAGCCTAAGTCAGATCGGGCCAGTATACGCTATA had a PBM binding z-score of -0.662. The value for ATAACGAGGGCAATGAGTTGATAGCACGGGTGGC was 4.89.
